# WRN helicase inh: WRN helicase (human) inhibition; Q14191; WRN helicase unwinding, fluorescent forked duplex, kinetic; Potency, µM (doses to about 114 µM), actives largely listed as inhibitors; hit rate 0.46% among 360,000; further: nearly all actives have a fitted effect of over 55% in size
#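 Kinetic fluorescence helicase assay: unwinding of a quenched forked DNA duplex (100 nM final) with 2 mM ATP final raises red fluorescence (525/598 nm). Compounds sat 15 min at room temperature with 20 nM WRN beforehand.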
# Pol kappa inh-1: inhibitors of human DNA polymerase kappa; AID 588579; hit rate 0.53% among 400,000; Q9UBT6; Potency, µM (titrated, usually from 107 µM), usual class: inhibitors; purified Pol kappa, fluorescent DNA synthesis assay, 10 min
#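 Kinetic fluorescence readout at 0 and 10 min followed reaction start with substrate at 50 nM final. Beforehand, enzyme (10 nM Pol kappa) stood 15 min with compound at room temperature; buffer-only wells were negative controls.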
# POLB inh: blocks human DNA polymerase beta activity. Potency, µM (titrated, usually from 114 µM), most hits filed as inhibitors. Pol beta primer extension/strand displacement, fluorescence kinetic. P06746. hit rate 1.3% among 340,000
#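 Enzyme-only controls used 10 nM Pol beta; buffer lacking enzyme served as negative control. Compound preincubated 15 min, then 50 nM substrate added; 0 and 10 min reads at room temperature.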
# Pol eta inh-1: blocks human DNA polymerase eta activity. recombinant Pol eta, fluorescent DNA replication assay. hit rate 1.2% among 390,000. AID 588591. Potency, µM (titrated, usually from 114 µM), hits mostly inhibitors. Q9Y253
# Target sequence (Q9Y253 whole entry, looked up): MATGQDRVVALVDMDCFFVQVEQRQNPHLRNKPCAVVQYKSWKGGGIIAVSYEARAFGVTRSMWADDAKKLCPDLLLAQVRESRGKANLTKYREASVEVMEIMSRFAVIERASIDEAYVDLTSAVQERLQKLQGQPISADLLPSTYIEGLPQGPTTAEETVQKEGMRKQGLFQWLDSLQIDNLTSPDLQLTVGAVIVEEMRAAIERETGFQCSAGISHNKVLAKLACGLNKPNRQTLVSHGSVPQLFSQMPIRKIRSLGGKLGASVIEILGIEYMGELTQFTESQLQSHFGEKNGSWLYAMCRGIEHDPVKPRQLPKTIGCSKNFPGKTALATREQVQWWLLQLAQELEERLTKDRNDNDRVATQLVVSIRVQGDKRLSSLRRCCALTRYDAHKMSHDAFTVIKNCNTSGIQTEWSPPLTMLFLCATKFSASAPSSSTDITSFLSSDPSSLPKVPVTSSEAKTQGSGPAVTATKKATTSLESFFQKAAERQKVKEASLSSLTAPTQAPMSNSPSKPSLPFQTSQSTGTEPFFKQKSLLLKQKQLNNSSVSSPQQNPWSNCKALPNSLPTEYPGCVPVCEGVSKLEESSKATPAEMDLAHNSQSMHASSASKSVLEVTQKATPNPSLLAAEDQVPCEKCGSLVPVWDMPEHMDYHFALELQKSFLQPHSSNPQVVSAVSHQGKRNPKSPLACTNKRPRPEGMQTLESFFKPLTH
#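 Fluorescent replication assay: 50 nM final substrate added after a 15 min room-temperature compound preincubation with 10 nM enzyme. Signal taken at 0 min and again at 10 min.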
# POLI inh: DNA polymerase iota (human) inhibition; Q9UNA4; Pol iota fluorescent replication assay, 10 min; Potency, µM (series often up to 115 µM), most hits filed as inhibitors; hit rate 1% among 390,000; AID 588590
#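 Fluorescent replication assay read twice, at 0 min and 10 min after adding 50 nM (final) substrate. Enzyme (10 nM) and compounds were first incubated 15 min at room temperature; enzyme-free buffer wells were negative controls.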
# GALK inh confirm: galactokinase (human) inhibition, confirmation. shares compounds with Pol eta inh-1. purified GALK, Kinase-Glo ATP depletion luminescence. Potency, µM (highest dose often 115 µM), actives largely listed as inhibitors. hit rate 70% among 150
# Redox cycling: counter-screen for GALK inhibitors: redox cycling H2O2 generation. Potency, µM (highest dose often 115 µM), most hits filed as inhibitors. shares compounds with Pol eta inh-1. Phenol red-HRP H2O2 redox cycling, absorbance 600 nm. hit rate 40% among 150
# HEK293 tox: reduces HEK-293 cell viability in GALK counter-screen; shares compounds with Pol eta inh-1; HEK-293 viability, ATP luminescence (CellTiter-Glo), 24/48 h; Potency, µM (top dose mostly 46.1 µM), usual class: inhibitors; hit rate 10% among 170; AID 2547
# Pol kappa inh-2: Pol kappa (human) inhibition, cherry-pick confirmation | shares compounds with Pol eta inh-1 | purified Pol-kappa, fluorescent strand-displacement substrate | Potency, µM, usual class: inhibitors | hit rate 76% among 920 | AID 720501
# Pol eta inh-2: confirmation of human DNA polymerase eta inhibitors | shares compounds with Pol eta inh-1 | hit rate 64% among 2,600 | Pol eta primer extension, TAMRA/BHQ fluorescence, 10 min | Potency, µM, usual class: inhibitors
# Numbers stand for hits; - = inactive; ? = inconclusive; . = no result given; ! = not confirmed by another sample; [ ] = dose if it differs, or a comment. Hits are enriched below; roughly 2.3% of the tested compounds scored in any of these assays. The call rests on the fitted dose curve; in most records, active means well fitted curve in the direction sought with a large enough effect; inconclusive means small, poorly fitted or top-dose-only effect, or another doubt; inactive means no such curve, though single readings can be large; an effect the other way counts as inactive or inconclusive.
SMILES,WRN helicase inh,Pol kappa inh-1,POLB inh,Pol eta inh-1,POLI inh,Pol eta inh-2,others
CC1(C)CC(=O)C2=C(C1)NC(Nc1nc3ccccc3o1)=NC2c1cccc(Cl)c1 (centres undefined),.,.,.,.,.,.,HEK293 tox=?
Cc1cc[n+](-c2[nH]c(=O)sc2/C=N/NC([S-])=Nc2ccccc2)cc1,?,79.4µM,-,22.4µM,22.4µM,75.7,
O=C(NNc1ccccc1F)c1sccc1Cl,.,-,.,.,-,.,
Cc1cc(/C=C2\SC(=S)NC2=O)c(C)n1-c1ccc(O)cc1,?,?,50.1µM,50.1µM,?,.,Pol kappa inh-2=?
Oc1ccc(NCc2ccccc2OCc2ccccc2Cl)cc1,.,-,-,.,?,?,
Cc1cc(C)cc(-n2nnc(-c3nsc(NC(=O)c4ccccc4Cl)n3)c2C)c1,.,-,7.9µM,?,?,.,Pol kappa inh-2=?
CN=c1scc(-c2cccs2)n1/N=C/c1ccc(O)c(O)c1O,?,?,2.82µM,?,?,75.7,
COc1ccccc1OCCOc1ccc(/C=C2\C(=N)N3N=C(S(C)(=O)=O)SC3=NC2=O)cc1,-[11.6 µM],-,?,22µM,-,?,Pol kappa inh-2=?
Cc1c(Cl)cnc(NC(=O)COC(=O)c2ccncc2)c1Cl,?,-,.,25µM,50µM,.,Pol kappa inh-2=?
O=C(N/N=C/c1ccc(O)c(O)c1)c1ccc(-n2cnnn2)cc1,-[11.6 µM],79.4µM,.,22.4µM,44.7µM,?,
CCOC(=O)c1c(-c2ccc(C)o2)csc1NC(=O)CSc1nncs1,-,-,-,-,?,.,
Cc1ccc(CCNC(=O)c2c[nH]c3ccc(S(=O)(=O)Nc4ccc(C)cc4C)cc3c2=O)cc1,.,-,?,50.1µM,?,?,
O=C(c1coc(=O)c(Br)c1)N1CCCc2ccccc21,?,32µM,25µM,11µM,16µM,38,Pol kappa inh-2=42
O=C(O)CN1C(=O)/C(=C\c2cc(Br)ccc2OCc2ccc([N+](=O)[O-])cc2)SC1=S,?,70.8µM,28.2µM,28.2µM,39.8µM,?,Pol kappa inh-2=26.7
Cc1csc[n+]1CC(=O)c1ccccc1,.,-,.,.,-,.,
Cc1ccccc1-c1nc(CS(=O)(=O)CC(=O)NCc2cccc(Cl)c2)c(C)o1,.,-,-,-,-,.,
Cc1c(C(=O)O)c(O)cc2c1C(=O)c1c(O)c([C@@H]3O[C@H](CO)[C@@H](O)[C@H](O)[C@H]3O)c(O)c(O)c1C2=O,32µM,50µM,.,?,?,?,Pol kappa inh-2=42
COC(=O)CN1C(=O)S/C(=C/c2ccc(N3CCCCC3)o2)C1=O,?,-,-,?,?,.,
Cc1ccc(NC(=O)N/C=C/c2ccco2)cc1C,-,79µM,25µM,28µM,40µM,?,
Cc1cccc(/C(N)=N/OC(=O)c2ccoc2C)c1,-,-,-,-,-,.,
Oc1ccc(NCc2ccc(OCc3ccccc3Cl)cc2)cc1,.,?,-,-,18µM,?,
CC[C@H](C)[C@H](NC(=O)[C@H](C)NC(=O)CNC(=O)[C@H](CCCN=C(N)N)NC(=O)[C@H](C)NC(=O)[C@H](CC(C)C)NC(=O)[C@H](CCC(=O)O)NC(=O)[C@H](CC(C)C)NC(=O)[C@H](C)NC(=O)[C@@H](N)CCC(=O)O)C(=O)N[C@@H](Cc1ccccc1)C(=O)N[C@@H](CCC(N)=O)C(=O)N[C@@H](C)C(=O)O,.,-,.,.,.,.,
O=C1CCCC2=C1C(c1ccc(Cl)cc1)N=C(Nc1nc3ccccc3o1)N2 (centres undefined),.,-,.,.,-,.,HEK293 tox=-
Cc1cc[n+](CCC2CCCCC2)c2ccccc12,.,-,.,.,-,.,
O=C(COC(=O)/C=C/c1ccco1)NC1CCCCC1,-,-,.,-,-,.,
SMILES,WRN helicase inh,Pol kappa inh-1,POLB inh,Pol eta inh-1,POLI inh,Pol eta inh-2,others
O=C1C=C(N2CCN(c3ccccn3)CC2)C(=O)c2c(O)ccc(O)c21,?,-,.,-,-,.,
Cc1ccc(C(=O)O)cc1-n1c(C)cc(C=O)c1C,-,?,18µM,20µM,28µM,60,
CCOC(=O)C1=C(C)OC2(O)c3ccccc3C(=O)C12O (centres undefined),-,-,-,39.8µM,1.58µM,.,GALK inh confirm=26.6µM;Redox cycling=18.8µM;HEK293 tox=-
O=C(Oc1cccc([N+](=O)[O-])c1)c1ccc2c(=O)n3c(nc2c1)CCC3,-[11.6 µM],?,.,28µM,40µM,76,
CCOC(=O)/C(N=Nc1sc(C(=O)OCC)c(C)c1C(=O)OCC)=C(\C)O,.,.,-,.,.,.,
CC1(C)CC(=O)c2cc(C(=O)Nc3ccccc3)c(=O)[nH]c2C1,.,-,.,.,-,.,
CCn1nc([N+](=O)[O-])c(C(C#N)c2nc3cc(C(F)(F)F)ccc3s2)c(Cl)c1=O (centres undefined),?,-,56µM,89µM,?,.,Pol kappa inh-2=60
Cc1cc(C=O)c(C)n1-c1sc2c(c1C(=O)O)CCCC2,-,-,-,?,-,.,
C(=N\Nc1nc2ccccc2s1)/c1cccs1,-,-,-,-,-,.,
CCOC(=O)c1c(C)[nH]c(C(=O)OC(C(=O)N(C)C)c2ccccc2)c1C (centres undefined),.,-,.,.,-,.,
Cc1cc(NS(=O)(=O)c2ccc(NC(=O)COc3ccccc3[N+](=O)[O-])cc2)no1,?,?,18µM,20µM,35µM,67,
COC(=O)c1ccc(CSc2ccc3nnc(-c4ccccn4)n3n2)o1,-,-,-,-,-,.,GALK inh confirm=-;Redox cycling=-;HEK293 tox=-
COc1cc(C2c3c(-c4ccccc4O)n[nH]c3C(=O)N2Cc2ccco2)ccc1OCC(C)C (centres undefined),.,-,?,-,-,.,
COc1ccc2nc(C)cc(Nc3ccc(Cl)c(Cl)c3)c2c1,.,-,-,-,-,.,
CCOC(=O)C1=C(COC(=O)COc2ccccc2C=O)NC(=O)NC1C (centres undefined),-,?,.,13µM,?,76,
Cc1ccc(NC(=O)CN(C)S(=O)(=O)c2ccc3[nH]c(=O)oc3c2)c(C)c1,-[11.6 µM],-,?,79µM,-,27,
CN(Cc1ccccc1)C(=O)C1CCN(S(=O)(=O)c2ccc3nc4c(c(C(=O)O)c3c2)CCCC4)CC1,-[11.6 µM],79µM,28µM!,28µM,?,?,
N#Cc1ccc(C(=O)N(Cc2ccco2)Cc2cccs2)cc1,.,-,.,.,-,.,
